Screens deposited in PubChem by University of Kansas High Throughput Screening Laboratory.
This is one part of a sample in which hits are shown more often than they occur.
Pf apPOL block: Pf-apPOL DNA polymerase inhibition; Recombinant Pf-apPOL, molecular beacon fluorescence, 1.5 h; inhibition, % at 10 µM; 0.25% of 210,000 active; AID 1794808
mHTT CaM bind: mHTT-calmodulin interaction abrogation. AlphaScreen His-mHTT/GST-CaM binding, luminescence. inhibition, % at 15 µM. 3.6% of 190,000 active. P42858;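 note: 0% = both proteins with DMSO and 100% = one protein alone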
* marks the source's active call; other numbers are inactive results; · = no result shown. Cut-off read from the data, not from the text of the source: active = inhibition above about 50%; inactive = the rest.

SMILES	Pf apPOL block	mHTT CaM bind
CCCN1CCC(=O)N([C@H](CSc2ccc(C)cc2)c2ccccc2)CC1	-2	6
O=C(Nc1nc(-c2cccnc2)cs1)c1ccc(S(=O)(=O)N2CCc3ccccc32)cc1	-5	9
Cc1cccc(CNC(=O)c2nn(C)c3c2CN(C(=O)CC2CCCC2)CC3)c1	-10	55*
Cc1noc(C)c1S(=O)(=O)NCCn1ncc2c(N3CCCC3)ncnc21	-12	-10
O=C(C1CCCO1)N1CCC(c2nncn2-c2ccccc2)CC1 (stereo not drawn)	-1	-12
N#C/C(=C\c1ccc(-c2cccc([N+](=O)[O-])c2)o1)c1[nH]nc(N)c1C#N	1	44
COc1ccc(C(=O)N2CCC(c3noc(N)c3C)CC2)cn1	0	-10
N#Cc1nc(COc2ccc(Br)cc2)oc1N1CCCCC1	-3	51*
CC1=NN(c2ccccc2)C(=O)/C1=C/c1ccc(O)c(Br)c1	6	52*
COc1ccccc1CCNC(=O)C(=O)Nc1cccnc1	-4	-11
CC1(C)C(C=C(Cl)Cl)C1C(=O)Nc1ccc(S(=O)(=O)Nc2ncccn2)cc1 (stereo not drawn)	-2	11
CN(C)C(=O)c1cccc2c1NC(c1ccc(Br)cc1)C1CC=CC21 (stereo not drawn)	-38	64*
Cc1nc2c(C(=O)NC3CC3)cnn2c(C)c1Cc1ccc(F)cc1	-5	64*
CCn1c(C2CCN(S(=O)(=O)c3cc(F)cc(F)c3)C2)nc2ccncc21 (stereo not drawn)	-3	2
Cc1ccc(-c2ccc(/C=C/[N+](=O)[O-])o2)c(Br)c1	1	79*
C=C[C@H](CC(C)C)N(Cc1ccccc1)S(=O)(=O)N(Cc1ccc(OC)cc1)[C@H](C=C)CC(C)C	-1	-16
CN(C)c1ccc(/C=C2\SC(=Nc3ccc(O)cc3)NC2=O)cc1	-4	37
COC(=O)c1sccc1S(=O)(=O)N1CCC(C(=O)NCc2nc(C)no2)CC1	-2	-18
Cc1ccc2nc(/C(C#N)=C/c3cc([N+](=O)[O-])ccc3O)[nH]c2c1	-4	4
O=[N+]([O-])c1ccccc1CNc1ccc(F)c(Cl)c1	11	47
COc1ccc(I)cc1S(=O)(=O)n1nnc2ccccc21	-11	89*
O=C(Cc1csc(SCC(=O)c2cccs2)n1)NCCc1c[nH]c2ccccc12	-8	30
O=C(Nc1ccc(Nc2ccccc2)cc1)c1ccc(Br)o1	-9	61*
Cc1ccc(C2CC(c3cccs3)=NN2C(=O)CN(C)C(=O)C(C)C)cc1 (stereo not drawn)	0	26
Cc1c(Cl)cccc1N(CC(=O)Nc1ccc(F)c(Cl)c1)S(C)(=O)=O	-7	99*
SMILES	Pf apPOL block	mHTT CaM bind
COc1ccc(NCC2CCCCC2)cc1	0	73*
COc1ccc(CNS(=O)(=O)c2ccc3nc(-c4ccccc4)[nH]c3c2)cc1	8	4
O=C(NC1CC2CC1CN2C(=O)c1nccc2ccccc12)c1cccs1 (stereo not drawn)	-2	4
O=[N+]([O-])c1ccccc1CN1CCCCCCC1	-3	-1
Cc1ccc(C2=NC(=O)/C(=C\c3cc(O)c(O)c(Br)c3)S2)cc1	10	95*
Cc1ccc2nc(/C(C#N)=C/c3ccc([N+](=O)[O-])o3)[nH]c2c1	-2	-6
Cc1cccc(Sc2nccnc2N2CCC(C(=O)NCc3ccccc3)CC2)c1	-1	-7
CN1CCC2(CC1)N=C(c1ccccc1O)CC(c1ccccc1O)N2 (stereo not drawn)	0	28
O=C(CSc1nnc(-c2ccco2)c(-c2ccco2)n1)Nc1ccccc1[N+](=O)[O-]	-3	74*
COc1cc(/C=C/C(=O)O)cc(S(=O)(=O)NCCCC(=O)O)c1OC	-9	-1
COc1cccc(C2C3=C(Nc4ncnn42)c2ccccc2OC3c2ccccc2F)c1 (stereo not drawn)	7	5
Cc1cc(=O)n(C)c(SCc2cccc(F)c2)n1	-6	-16
COc1cccc(C(=O)N2CC(C(=O)NC(C)C)C(c3ccccc3)C2)c1 (stereo not drawn)	-6	-3
O=C1OC(c2ccccc2)=N/C1=C/c1ccccc1Br	-15	11
CC1=NOC(=O)/C1=C/c1ccc(-c2ccc(Cl)cc2)o1	-6	64*
COC(=O)C1=C(N)Oc2c(oc(CO)cc2=O)C1c1ccc(Cl)c(Cl)c1 (stereo not drawn)	-8	70*
CN(C(=O)c1ccc(N2CC3CC(C2)c2cccc(=O)n2C3)c([N+](=O)[O-])c1)C1CCCCC1 (stereo not drawn)	-7	8
O=[N+]([O-])c1ccc(CSc2nnc(-c3ccco3)o2)cc1	11	-5
CC(C)n1c(=O)c(N2CCN(C(=O)c3ccccc3)CC2)nc2ccncc21	-4	8
COc1ccc2nc(-c3cccc(NC(=O)COc4ccc(C(C)=O)cc4OC)c3)cn2n1	-9	64*
CCOc1ccc(NC(=O)CCN2CCN(C3c4ccccc4-c4ccccc43)CC2)cc1	-1	4
Oc1ccc(/C=C/c2ccc3cccc(O)c3n2)cc1Br	4	62*
